PMC12136788
Over roughly 24,000 sequences, “enrichment r” has its median near 0.99; the highest 2% begin near 3.7. The sample as a whole holds a higher share of the highest values than the screen did.

T1: UNK ZnF1-3 (human, UniProt Q9C0B0 31-174)
T1 sequence: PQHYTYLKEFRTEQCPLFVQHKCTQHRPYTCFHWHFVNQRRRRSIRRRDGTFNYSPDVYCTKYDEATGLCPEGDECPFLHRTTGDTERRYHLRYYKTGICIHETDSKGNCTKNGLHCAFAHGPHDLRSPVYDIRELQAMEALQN

B1: chr14:57575763:57575764:+_ENSMUSG00000021945_ENSMUST00000022511|mus_hu|FALSE|FALSE (ssRNA)
RNA: GGGAGUUCUACAGUCCGACGAUCCACUGUUUUCAGGCCAAAAUACUUAGUGUUAAAGUAGAACAGUGUAUUCAGAAGAGCUACUGGAGAGUGUGAUCCUAGUUGUUUUAUCCUCCAGAGAUAGUCUUCUUCAACUCGAGAGAACAACAGAGGAUUGAGCAUCA
B2: chr1:183495733:183495734:+_ENSG00000116698_ENST00000515829|hu_hu|FALSE|FALSE (ssRNA)
RNA: GGGAGUUCUACAGUCCGACGAUCGGAAGACUUCACACGGCAUGGUAAAUCUACAUUAAAUACUGUACACAGUUCUUGUAAUAACUGAGUAUAGAAGCCACUAGCUGCCUCUAGGAACAGAGAAAGGUUUGCCUGAACUUCACUCAACAGAGGAUUGAGCAUCA
B3: chr12:58340223:58340224:+_ENSMUSG00000079104_ENSMUST00000139049|mus_mus|motif|central (ssRNA)
RNA: GGGAGUUCUACAGUCCGACGAUCCUGUAUUUUGGAGCAGUGUUUCAUCUUGUCUUCCUGAGGUAUGGUAUUGGUAACGGCGGCUGCUUCAAAGCAUGCAUUGUUGAUGCGAGAAAUGGCAGGGCCAGAGAAGAUUCCAUGCGUCAACAGAGGAUUGAGCAUCA
B4: chr12:39763582:39763583:-_ENSG00000139116_ENST00000544797|hu_mus|hu_hu_hu_mus_False|18_58 (ssRNA)
RNA: GGGAGUUCUACAGUCCGACGAUCCUCUAGGAACUGGGCAUUCACUUUGAAUUCAGGAGGGGGCAGCCCGUUUUUAAUUGCUAUGUGCUUUUUCUCAUCAAUACUCUUGAACAGGUGUUUAACAGCUCGAGAGAUGAUGCCCUGCAACAGAGGAUUGAGCAUCA
B5: chr2:74756847:74756848:-_ENSG00000115307_ENST00000377526|hu_hu|FALSE|FALSE (ssRNA)
RNA: GGGAGUUCUACAGUCCGACGAUCGCCGCCAUUUUCGCGCCCGGCCGCAGGGGCUCUUGGGAAGGCGGAGUCUUUGGGCAUCCGCCCGGGGUGAGGGGACCCGAAGUCCUGAGGCGCGCCGGAAGGGCUAGCGGUCCCAGCAUACAACAGAGGAUUGAGCAUCA
B6: 138058580_138059465_3786_CDS_ENSMUSG00000041642_ENSMUST00000075164|mouse|control|control (ssRNA)
RNA: GGGAGUUCUACAGUCCGACGAUCGGAGGCCAGGGACUUGGUGAUGUUCUUGGUAGAGCUGUCCAAUGGGGGUCCUAGGCACUCCGCAGACACGGCCUUCAUCUGUGCGGAUAGCUUGGGCUCACCCUUGAACUUGAAGUCAUCCAACAGAGGAUUGAGCAUCA
B7: chr8:104447970:104447971:+_ENSG00000164934_ENST00000297579|hu_hu|hu_hu_hu_mus_False|78_98 (ssRNA)
RNA: GGGAGUUCUACAGUCCGACGAUCAUACACUUCCCUGCUUCGACUUUUGUCCACAGGAAAGAUUCGAAUAGACUUAUCAAAGCUGGCAGACACAAAUUCCUUCCCAGUGGGAGAGUAGUCCACAUCAAGUACUGCAGACACGUGCAACAGAGGAUUGAGCAUCA
B8: chr15:78454051:78454052:+_ENSG00000166411_ENST00000558554|hu_mus|FALSE|FALSE (ssRNA)
RNA: GGGAGUUCUACAGUCCGACGAUCAUGCUCAAUUCCACUGUAUUCUCCUUCCGUGUUCUCUCGGAUGGUGACGAUAUUUACAUCCGUGUAAGGGGUUUUAUAACCUUCAAUUGAGACACAUGGCCGGACAUUGGCAUAAAGGUCCAACAGAGGAUUGAGCAUCA
B9: chr11:93987321:93987322:+_ENSMUSG00000020859_ENSMUST00000103168|mus_mus|motif|central (ssRNA)
RNA: GGGAGUUCUACAGUCCGACGAUCUACAAAGUUACAUUCCGAACCCCAGGGAUUCCAUAAUAGAAAUAAAUACUGAAAUAACGGCAUUGCUAAAUGAGCUUUUUACGCAUAGAAAUGAAGCCGUGGCCUCUAAAGACAGCAAAUCAACAGAGGAUUGAGCAUCA
B10: chr17:65740002:65740003:+_ENSG00000130935_ENST00000581375|hu_hu|hu_hu_hu_mus_False|68_98 (ssRNA)
RNA: GGGAGUUCUACAGUCCGACGAUCAACAAAUCUUUCUCUGGAUGAAGAACAGGAAGAUUCAUAUUAACUUUAUAAAAUAUCCAUCAAGUUAGGUGUGGUGGCCACACCUUUACUCCCAGCACUUUGGGAGGUGGAUCUCUGAGUCAACAGAGGAUUGAGCAUCA
B11: chr10:122431106:122431107:-_ENSMUSG00000034602_ENSMUST00000073792|mus_mus|FALSE|FALSE (ssRNA)
RNA: GGGAGUUCUACAGUCCGACGAUCAAUAUUUUCAAAAUGUUGCCACUCUUACUAUUUUGAUACUUUAUCAGUGAUAGUCCUAUUCUUUAAUUCACAAGUGAGUAUAUCAAAAUAUAAAAAAUACACGGCUUGAGUCAUUUUUUUCAACAGAGGAUUGAGCAUCA
B12: chr14:73742652:73742653:-_ENSG00000133961_ENST00000557597|hu_hu|motif|central (ssRNA)
RNA: GGGAGUUCUACAGUCCGACGAUCCCCCUUUACCUUUGGCAAGAUUACUUACAACUCAUACAACUUCUUAAUAUCUGAGAACGGUUUAAAAUAUUCUAAAUGCAUAAAAAUAAAGAUUUUGGCUUUUGAUAUAUAUAAUAUUUACAACAGAGGAUUGAGCAUCA
B13: chr14:73742652:73742653:-_ENSG00000133961_ENST00000557597|hu_mus|FALSE|FALSE (ssRNA)
RNA: GGGAGUUCUACAGUCCGACGAUCCUAACCCGCUCACUUUUGGCAAGAUUACUUACAACUCAUACUUUUUAAUAUUGAGAACUAUUUAAAAUAUUCUAGGUGCAUAAAAAUAAAGAUUUUGGCUUUUUGAUAUAUAUAUAUAUACAACAGAGGAUUGAGCAUCA
B14: chr6:135286264:135286265:-_ENSG00000112339_ENST00000367826|hu_hu|FALSE|FALSE (ssRNA)
RNA: GGGAGUUCUACAGUCCGACGAUCUUUGCCAGUUGGCAACUUAGAAUUUUUGCAGAGGUGAUUAUUAAUACUUCUUUGCAGCUAAUUUUAGCUUUAAUUUUUCUCUCUCAUCUAAAAACAUAUCAAUUGCACAUUGUUCCUUUGCAACAGAGGAUUGAGCAUCA

target: T1, UNK ZnF1-3; assay: nsRBNS (natural sequence RNA bind-n-seq); RBNS binding buffer (assumed for nsRBNS): 25 mM Tris pH 7.5, 150 mM KCl, 3 mM MgCl2, 0.01% Triton X-100, 500 ug/ml BSA, 20 U/ml SUPERase-In, 4 C; UNK is unkempt and MSI1 is Musashi-1; names of the RNAs are library labels; protein concentration not given here; high values mean tight binding

| Binder | binding signal |
| --- | --- |
| B1 | 1.1 enrichment R |
| B2 | 1.13 enrichment R |
| B3 | 0.938 enrichment R |
| B4 | 1.58 enrichment R |
| B5 | 0.69 enrichment R |
| B6 | 0.543 enrichment R |
| B7 | 0.994 enrichment R |
| B8 | 0.781 enrichment R |
| B9 | 1.35 enrichment R |
| B10 | 1.02 enrichment R |
| B11 | 0.965 enrichment R |
| B12 | 3.97 enrichment R |
| B13 | 6.08 enrichment R |
| B14 | 0.804 enrichment R |
